Lamin A splicing – LMNA splicing modulation | 200,000 tested, 0.01% active | AID 1487 | Potency, µM (series often up to 46.1 µM), for the others: top-dose ratio change, negative = inhibition, usual class: inhibitors | HeLa LMNA splicing GFP/RFP minigene ratio, 48 h; active = well fitted inhibition curve with a large enough effect in the signal ratio, with a control signal flat, not every such curve was filed as active; inconclusive = small, poorly fitted or top-dose-only effect, or effect the other way, or a change in a side signal; the % refers to the signal ratio; also: % is scaled to controls: 0 for no effect and ±100 for the full control effect
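S3 HeLa cells stably expressing lamin A-EGFP splicing minigene plus DsRed2, 600 cells/well, 48 h compound exposure at 37C. Laser-scanning cytometry; analysed as GFP (500-530 nm)/RFP (575-640 nm) total intensity ratio; 0.5% DMSO vehicle.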
HTT ATP protect – Huntington cell model cytoprotection by ATP luminescence. PC12 HTT-Q103 induced, cytoprotection, ATP luminescence, 40 h. Potency, µM (top dose mostly 56.4 µM), without a hit: cytoprotection (ATP increase), hits mostly activators. 230,000 tested, 0.14% active; active = well fitted curve in the direction sought with a large enough effect; inconclusive = small, poorly fitted or top-dose-only effect, or another doubt; inactive = no such curve, though single readings can be large; an effect the other way counts as inactive or inconclusive; also: % of control where 0% means no effect; nearly all actives have a fitted effect of over 45% in size
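Cells were plated at 1500 per well in phenol red-free DMEM with 5% equine and 5% calf serum. Tebufenozide (100 nM final) and compounds were added, then ATPlite reagent, and luminescence was read.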
HPGD block – HPGD (human) dehydrogenase inhibition. purified HPGD, NADH fluorescence kinetic, PGE2 substrate. Potency, µM, for the others: at the top dose activity change, negative = inhibition, hits mostly inhibitors. 150,000 tested, 4.3% active; also: % is scaled to controls: 0 for no effect and ±100 for the full control effect
Target sequence (P15428 whole entry, looked up): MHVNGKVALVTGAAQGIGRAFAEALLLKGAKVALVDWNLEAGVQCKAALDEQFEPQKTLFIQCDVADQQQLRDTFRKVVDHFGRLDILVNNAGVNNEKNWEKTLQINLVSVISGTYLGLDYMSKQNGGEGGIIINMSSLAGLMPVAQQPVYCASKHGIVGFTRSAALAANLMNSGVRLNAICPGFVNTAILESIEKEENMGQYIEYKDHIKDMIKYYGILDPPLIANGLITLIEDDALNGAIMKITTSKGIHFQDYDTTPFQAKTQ
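20 nM HPGD preincubated 15 min at room temperature with compound in 50 mM Tris-HCl pH 8, 0.01% Tween 20. Started with 1 mM NAD+ and 30 uM prostaglandin E2; NADH fluorescence (360/450 nm) read 5 times over 30-s intervals, last minus first.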
ALDH1A1 block – inhibitors of human aldehyde dehydrogenase 1A1; Purified ALDH1A1, NADH fluorescence, propionaldehyde substrate; P00352; Potency, µM (doses to about 75.3 µM), for inactives: top-dose activity, negative = inhibition, actives largely listed as inhibitors; 220,000 tested, 7.3% active;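 also: plate controls were no enzyme wells and a reference inhibitor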
HTT aggregate – inhibitors of mutant huntingtin aggregate formation in PC12 cells | PC12 HttQ103-GFP aggregates, Acumen cytometry, 40 h | Potency, µM (series often up to 46.1 µM), without a hit: at the top dose activity change, negative = inhibition, usual class: inhibitors | 220,000 tested, 1.1% active; active = well fitted curve in the direction sought with a large enough effect; inconclusive = small, poorly fitted or top-dose-only effect, or another doubt; inactive = no such curve, though single readings can be large; an effect the other way counts as inactive or inconclusive; also: % is scaled to controls: 0 for no effect and ±100 for the full control effect; nearly all actives have a fitted effect of over 60% in size
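PC12/HTTQ103-GFP, ecdysone-inducible; teb 100 nM; cpd qHTS titration; GFP aggregates read on laser cytometer, Ex 488/Em 500-530 nm.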
JMJD2E inh – blocks human JMJD2E demethylase activity; B2RXH2; JMJD2E catalytic domain, FDH-coupled NADH fluorescence (FDH is formaldehyde dehydrogenase); Potency, µM (highest dose often 57.1 µM), inactives show at the highest dose activity change, negative = inhibition, hits mostly inhibitors; 230,000 tested, 1.6% active;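 also: 0% = wells with enzyme and -100% = buffer wells without enzyme; nearly all actives have a fitted effect of over 50% in size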
Target sequence (B2RXH2 1-337 limits assumed): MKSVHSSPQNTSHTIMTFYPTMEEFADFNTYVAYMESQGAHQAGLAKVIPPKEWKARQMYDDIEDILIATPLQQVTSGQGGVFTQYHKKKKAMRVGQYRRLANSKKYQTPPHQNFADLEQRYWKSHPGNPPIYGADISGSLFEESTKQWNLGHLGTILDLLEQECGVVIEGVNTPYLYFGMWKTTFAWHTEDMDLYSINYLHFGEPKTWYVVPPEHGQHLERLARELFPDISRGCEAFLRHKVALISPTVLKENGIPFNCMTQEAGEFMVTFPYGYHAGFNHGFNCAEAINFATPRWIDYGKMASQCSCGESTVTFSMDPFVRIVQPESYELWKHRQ
The depositor's hits bear a star; ? = inconclusive; · = not tested or not shown; [ ] = remark or other dose. The list is not random: actives were taken first. Their share in the collection is about 9.2%. Unless noted, calls follow the shape of the dose curve; as a rule, active = well fitted inhibition curve with a large enough effect (not every such curve was filed as active); inconclusive = small, poorly fitted or top-dose-only effect, or another doubt; inactive = no such curve, though single readings can be large or run the other way. Potency is read from the fitted curve at half-maximal effect.

SMILES	Lamin A splicing	HTT ATP protect	HPGD block	ALDH1A1 block	HTT aggregate	JMJD2E inh
CCN(CC)c1cc2c(cc1F)c(=O)c(S(=O)(=O)c1cc(C)ccc1C)cn2Cc1ccccc1	17%[46 µM]	·	·	·	·	·
CCN1CCCc2cc(CN(CCN3CCOCC3)C(=S)Nc3ccc(OC)c(Cl)c3)ccc21	·	·	·	18µM*	8%	-4%
OCCn1c(CSc2nnc(-c3ccco3)n2-c2ccccc2)nc2ccc(Cl)cc21	3%	9%[10 µM]	?	13µM*	-10%	-10%
N#C/C(=C(/O)CN1CCN(c2ccccc2F)CC1)c1nc(-c2ccc(Cl)cc2)cs1	0%	-68%	-9%	15%	?	3%
CCOC(=O)c1c(C)cc(O)c(C=O)c1O	·	-61%	-10%	-13%	·	-3%
CC(=O)NC(CC(=O)NC1CCCCCC1)c1ccccc1 (centres undefined)	-2%	12%[10 µM]	1%	-3%	-27%	2%
C[C@H]1C[C@@H]2[C@H]3CCC4=CC(=O)C=C[C@@]4(C)[C@]3(Cl)[C@@H](Cl)C[C@]2(C)[C@]1(O)C(=O)COP(=O)(O)O	·	-5%[10 µM]	·	·	·	·
O=[N+]([O-])c1c(Nc2ccccn2)cc(Cl)c2nonc12	·	-15%[10 µM]	·	·	13%[9.22 µM]	1µM*
CNc1cccccc1=S	5%	-12%	28µM*	10µM*	18%	25µM*
Cn1cnnc1SCC(=O)Nc1ccc2nc(SCc3ccccc3)sc2c1	11%	-58%	?	3.5µM*	?	0%
CCCc1cc(=O)[nH]c(SCc2csc(-c3ccccc3)n2)n1	?	31%[10 µM]	-28%	-7%	?	0%
COc1ccc(CCNC(=O)c2cc3c(=O)n4cccc(C)c4nc3n2C)cc1	13%[46 µM]	·	·	·	·	·
C=CCn1c(SCC#N)nc2c(c1=O)C(C)(C)Cc1ccccc1-2	0%	-12%[10 µM]	-1%	?	10µM*	-3%
CC1CCCCC1NC(=O)CSc1nncs1 (centres undefined)	-4%	-17%[10 µM]	22µM*	1%	-7%	-2%
CCN(CC)S(=O)(=O)c1ccc2nnn(OCC(=O)Nc3cccc(C#N)c3)c2c1	4%	4%	-7%	14µM*	?	1%
O=C1C(c2ccc(F)cc2)N(CCc2ccc(Cl)cc2)C(=O)CN1C1CCCCCC1 (centres undefined)	-17%[46 µM]	·	·	·	·	·
CC(=O)NC1C(=O)N(CCc2ccccc2)c2ccc(Br)cc21 (centres undefined)	5%	-8%	-15%	?	-16%	-2%
CCN(CC)C(=O)c1sc2c(c1C)c(=O)n(-c1ccccc1)c(=O)n2Cc1c(C)cc(C)cc1C	21%[46 µM]	·	·	·	·	·
CCN(C(=O)COc1ncnc2sccc12)c1ccccc1	·	1µM*	·	-1%	-8%	-2%
CCn1c(CNC(=O)COc2ccc(C(C)C)cc2)nnc1SCC(=O)Nc1cc(F)ccc1C	30%	-15%	-6%	2%	2%	5%
Cc1ccccc1CCNC(=O)c1ccc2c(c1)nc1n2CCC(C)C1 (centres undefined)	9%[46 µM]	·	·	·	·	·
CC(C)(C)C(=O)[C@@H]1[C@@H]2C(=O)N(Cc3ccccc3)C(=O)[C@@H]2[C@H]2c3ccccc3C=CN12	?	1%	-15%	?	9%[9.22 µM]	-26%
CCOc1ccc(N2C(=O)CN=C2Nc2ccccc2Cl)cc1	2%	5%	-9%	9%	14%	0%
C/C(=N/NC(=O)CSc1nc2ccccc2s1)c1ccncc1	·	14%[10 µM]	·	20µM*	-11%[9.22 µM]	13%
CCOc1ccccc1NC(=O)C(c1ccccc1)N1Cc2ccccc2C1=O (centres undefined)	1%[46 µM]	·	·	·	·	·
SMILES	Lamin A splicing	HTT ATP protect	HPGD block	ALDH1A1 block	HTT aggregate	JMJD2E inh
Cc1cccc2sc(NC(=O)[C@H](C)N3C(=O)C4CC=CCC4C3=O)nc12 (some centres undefined)	·	4%[10 µM]	·	14µM*	10%[9.22 µM]	-2%
O=C(O)CCN1C(=S)CSC1=S	·	1%[10 µM]	-17%	-11%[13.5 µM]	·	·
CCOc1ccc(Br)cc1/C=N/O	7%	-4%	11µM*	-1%	4%	2%
O=C(c1cccc(NS(=O)(=O)c2cccc([N+](=O)[O-])c2)c1)N1CCOCC1	-14%[46 µM]	·	·	-3%	18%	7%
Cc1ccccc1NC(=O)c1c(C)[nH]c(=S)c(C#N)c1-c1ccco1	-6%	4%[10 µM]	-19%	-1%	21%	-14%
S=c1[nH]nc(-c2cc(-c3ccccc3)n[nH]2)n1/N=C/C=C/c1ccco1	·	7%[10 µM]	·	?	-18%[9.22 µM]	?
CCCc1nc2oc(C(=O)c3ccccc3)c(N)c2c2c1COC(C)(C)C2	6%	-11%[10 µM]	-16%	10µM*	5%	?
Cc1ccc(C(=O)NC2CC3CCCC(C2)N3C(=S)NCc2ccco2)cc1 (centres undefined)	·	-4%[10 µM]	·	22µM*	-13%[9.22 µM]	1%
CC(C)S(=O)(=O)c1csc(NC(=O)Nc2cc(Cl)ccc2Cl)c1Cl	?	-10%[10 µM]	·	0%	26%[9.22 µM]	0%
CCN(CC)C(=O)C1CCCN(c2ccc([N+](=O)[O-])cc2/C=N/NC(=O)c2cccc(O)c2)C1 (centres undefined)	-3%	-21%	-26%	28µM*	2%	2%
O=C(NNc1ccccc1[N+](=O)[O-])Nc1ccc(Cl)c(Cl)c1	?	·	-19%	?	11µM*	-29%
CCc1cccc2c1NC(=O)C21N2CCCC2C(C(=O)c2ccc3ccccc3c2)C12C(=O)Nc1ccccc12 (centres undefined)	-1%	-18%[10 µM]	-7%	20µM*	-28%	?
O=C1C2C3c4ccccc4C(c4ccccc43)C2C(=O)N1Cc1ccco1 (centres undefined)	?	-4%	·	-6%	12%	-2%
COc1ccccc1-c1nn2c(-c3ccccc3Cl)nnc2s1	6%	-18%	-11%	-11%	9%	-1%
CCCCn1nnnc1SCC(=O)c1cc(Cl)ccc1OC	-1%	-17%	-26%	5µM*	0%	-4%
CCOC(=O)c1cc(NC(=O)CSCCO)ccc1Cl	1%	-12%	-4%	22µM*	17%	8%
O=C(NCC1CCCO1)c1cnn2c1NC(c1ccccc1)CC2C(F)(F)F (centres undefined)	-11%	3%[0.074 µM]	25µM*	6%	7%	-2%
CCOc1ncccc1C(=O)Nc1cccc(Cl)c1Cl	-16%[46 µM]	-2%	·	-4%	-1%	-3%
CCCC(C)NC(=O)COc1ccc(S(=O)(=O)c2ccc(OCC(=O)NC(C)CCC)cc2)cc1 (centres undefined)	?	·	-12%	?	-4%	0%
O=C(CO/N=C/c1ccccc1OC(F)F)NC1CCCCC1	-12%	15%[10 µM]	25µM*	-2%	-1%	0%
Brc1cc(Oc2cc(Br)c(Br)c(Br)c2Br)c(Br)c(Br)c1Br	·	4%	-11%	3%	·	·

Screens from PubChem BioAssay.
